# From PubChem BioAssay (Tox21)
# Records with an inconclusive call do not appear. Active and inactive are the calls of the source. Calls follow the shape of the dose curve; as a rule, active = well fitted activation curve with a large enough effect in the repeat runs; inconclusive = weak or mixed curves; inactive = flat fitted curve, though single readings scatter.
# Test: A CellTox Green Cytotoxicity Assay to monitor cytotoxicity in HepG2 cells - 0 hour (AID 1224882); also: nearly all actives have a fitted effect of over 35% in size
# Conditions: CellTox Green fluorescence; series mostly up to 76.8 µM; cytotoxicity: at the top concentration
# Method in brief: (§1)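 Measurements at 0, 8, 16, 24, 32 and 40 h of treatment captured CellTox Green fluorescence in HepG2 cells that had been co-plated with reagent and preincubated 5 h at 37 C/5% CO2.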
# % is scaled to controls: 0 for no effect and ±100 for the full control effect.
row,Compound,cytotoxicity
1,C#CCOC(C(=O)OCCN(C)C)(c1ccccc1)c1ccccc1,2.14% [at 35.3 µM] (inactive)
2,Brc1ccccc1,-5.25% (inactive)
3,Cn1sc(Cl)cc1=O,-4.6% (inactive)
4,CC(C)O.CC(C)O.OCCN(CCO)CCO.OCCN(CCO)CCO.[Ti],0.179% (inactive)
5,O=C1c2ccccc2C(=O)C1C(=O)C(c1ccccc1)c1ccccc1,0.246% [at 35.3 µM] (inactive)
6,CCOS(C)(=O)=O,-0.149% (inactive)
7,O=C(NCc1cccnc1)Nc1ccc([N+](=O)[O-])cc1,2.77% (inactive)
8,ClCCCCBr,-12.9% (inactive)
9,COP(=S)(OC)Oc1cc(Cl)c(I)cc1Cl,5.7% (inactive)
10,Nc1ccc([N+](=O)[O-])cc1[N+](=O)[O-],-1.29% (inactive)
11,C=CC(=O)OCC(C)O (stereo not given),0.319% (inactive)
12,C=CCC1([C@H](C)CCC)C(=O)NC(=O)NC1=O,2.28% (inactive)
13,COc1cc(Cl)c(OC)cc1Cl,3.44% (inactive)
14,Clc1cc(Cl)c(Cl)c(Cl)c1,0.879% (inactive)
15,CC(C)(OO)c1ccccc1,-3.96% (inactive)
16,N#Cc1ccc(Cl)cc1,-2.27% (inactive)
17,CC(=O)C(C)(C)C,-3.14% (inactive)
18,C[N+](C)(C)CCCl,0.135% (inactive)
19,CN1C[C@H](CNC(=O)OCc2ccccc2)C[C@@H]2c3cccc4c3c(cn4C)C[C@H]21,-0.132% [at 35.3 µM] (inactive)
20,CCOP(=S)(OCC)SCSCC,0.207% (inactive)
21,COC1=CC(=O)O[C@@H](CCc2ccccc2)C1,-4.93% (inactive)

# Test: A CellTox Green Cytotoxicity Assay to monitor cytotoxicity in HepG2 cells - 32 hour (AID 1224883); also: nearly all actives have a fitted effect of over 50% in size; also: potency is read from the fitted curve at half-maximal effect
# Conditions: CellTox Green fluorescence; series mostly up to 76.8 µM; cytotoxicity increase: at the top concentration
# Method in brief: as §1
Compound,cytotoxicity increase,Potency
C#CCOC(C(=O)OCCN(C)C)(c1ccccc1)c1ccccc1,-0.243% [at 35.3 µM] (inactive),–
Brc1ccccc1,0.0177% (inactive),–
C[C@]12CC[C@H]3[C@@H](CCC4=CC(=O)CC[C@@H]43)[C@@H]1CC[C@@H]2OC(=O)CCC1CCCCC1,20.7% [at 35.3 µM] (inactive),–
Cn1sc(Cl)cc1=O,0.192% (inactive),–
CC(C)O.CC(C)O.OCCN(CCO)CCO.OCCN(CCO)CCO.[Ti],-22.1% (inactive),–
c1ccoc1,-1.06% (inactive),–
O=C1c2ccccc2C(=O)C1C(=O)C(c1ccccc1)c1ccccc1,-0.513% [at 35.3 µM] (inactive),–
NCC(CC(=O)O)c1ccc(Cl)cc1 (stereo not given),-7.65% [at 0.29 µM] (inactive),–
CCOS(C)(=O)=O,0.748% (inactive),–
O=C(NCc1cccnc1)Nc1ccc([N+](=O)[O-])cc1,-0.755% (inactive),–
Cc1ccccc1CCl,3.19% (inactive),–
ClCCCCBr,-15.4% (inactive),–
COP(=S)(OC)Oc1cc(Cl)c(I)cc1Cl,3.51% (inactive),–
Nc1ccc([N+](=O)[O-])cc1[N+](=O)[O-],-1.03% (inactive),–
CN1C(=O)NC(=O)C(C)(C2=CCCCC2)C1=O (stereo not given),-1.58% [at 35.3 µM] (inactive),–
O=C(CBr)Nc1ccc(Cl)cc1C(=O)c1ccccc1F,0.243% [at 35.3 µM] (inactive),–
C=CC(=O)OCC(C)O (stereo not given),-0.19% (inactive),–

Compound,cytotoxicity increase,Potency
CC1C(=O)C[C@]2(C(C)C)C[C@H]12 (stereo not given in full),-16.6% (inactive),–
C=CCC1([C@H](C)CCC)C(=O)NC(=O)NC1=O,8.27% (inactive),–
COc1cc(Cl)c(OC)cc1Cl,23% (inactive),–
CCCCCCCCCCOC(=O)c1ccccc1C(=O)OCCCCCCCCCC,3.66% (inactive),–
CCCN(CCC)c1c([N+](=O)[O-])cc(S(C)(=O)=O)cc1[N+](=O)[O-],-11.8% (inactive),–
CCc1ccc(C(=O)NN(C(=O)c2cc(C)cc(C)c2)C(C)(C)C)cc1,-2.15% (inactive),–
Clc1cc(Cl)c(Cl)c(Cl)c1,5.48% (inactive),–
CC(C)(OO)c1ccccc1,-5.8% (inactive),–
Nc1ccc(N=Nc2ccc(-c3ccc(N=Nc4c(S(=O)(=O)O)cc5cc(S(=O)(=O)O)c(N=Nc6ccccc6)c(O)c5c4N)cc3)cc2)c(N)c1,-14.9% [at 35.3 µM] (inactive),–
N#Cc1ccc(Cl)cc1,-12.6% (inactive),–
CC(=O)C(C)(C)C,-2.13% (inactive),–
C[N+](C)(C)CCCl,1.69% (inactive),–
CN1C[C@H](CNC(=O)OCc2ccccc2)C[C@@H]2c3cccc4c3c(cn4C)C[C@H]21,–,26.8 µM (active)
CCOP(=S)(OCC)SCSCC,0.491% (inactive),–
O=C(O)COc1ccc(Cl)cc1,-21.8% (inactive),–
ClCc1cccc(Cl)c1,-4.49% [at 35.3 µM] (inactive),–
COC1=CC(=O)O[C@@H](CCc2ccccc2)C1,-1.19% (inactive),–

# Test: A CellTox Green Cytotoxicity Assay to monitor cytotoxicity in HEK293 cells - 8 hour (AID 1224884); also: nearly all actives have a fitted effect of over 35% in size
# Conditions: CellTox Green fluorescence; series mostly up to 76.8 µM; cytotoxicity increase: at the top concentration
# Method in brief: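 Tox21 screen in HEK293: membrane-impermeant cyanine dye fluoresces on binding dead-cell DNA; compound pinned 5 h post-seeding, plates held at 37 C, signal read repeatedly through 40 h.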
row,Compound,cytotoxicity increase
1,C#CCOC(C(=O)OCCN(C)C)(c1ccccc1)c1ccccc1,3.06% [at 35.3 µM] (inactive)
2,CC(C)O.CC(C)O.OCCN(CCO)CCO.OCCN(CCO)CCO.[Ti],-8.77% (inactive)
3,O=C1c2ccccc2C(=O)C1C(=O)C(c1ccccc1)c1ccccc1,-11.7% [at 35.3 µM] (inactive)
4,NCC(CC(=O)O)c1ccc(Cl)cc1 (stereo not given),-12.5% [at 0.29 µM] (inactive)
5,CCOS(C)(=O)=O,19.7% (inactive)
6,O=C(NCc1cccnc1)Nc1ccc([N+](=O)[O-])cc1,13.8% (inactive)
7,Cc1ccccc1CCl,-1.36% (inactive)
8,ClCCCCBr,0.195% (inactive)
9,COP(=S)(OC)Oc1cc(Cl)c(I)cc1Cl,-9.24% (inactive)
10,Nc1ccc([N+](=O)[O-])cc1[N+](=O)[O-],-12.9% (inactive)
11,CN1C(=O)NC(=O)C(C)(C2=CCCCC2)C1=O (stereo not given),2.37% [at 35.3 µM] (inactive)
12,O=C(CBr)Nc1ccc(Cl)cc1C(=O)c1ccccc1F,7.18% [at 35.3 µM] (inactive)
13,C=CC(=O)OCC(C)O (stereo not given),-8.54% (inactive)
14,C=CCC1([C@H](C)CCC)C(=O)NC(=O)NC1=O,1.08% (inactive)
15,COc1cc(Cl)c(OC)cc1Cl,-1.85% (inactive)
16,CCCCCCCCCCOC(=O)c1ccccc1C(=O)OCCCCCCCCCC,1.79% (inactive)
17,CCCN(CCC)c1c([N+](=O)[O-])cc(S(C)(=O)=O)cc1[N+](=O)[O-],-0.448% (inactive)
18,Clc1cc(Cl)c(Cl)c(Cl)c1,2.51% (inactive)
19,CC(C)(OO)c1ccccc1,10.9% (inactive)
20,Nc1ccc(N=Nc2ccc(-c3ccc(N=Nc4c(S(=O)(=O)O)cc5cc(S(=O)(=O)O)c(N=Nc6ccccc6)c(O)c5c4N)cc3)cc2)c(N)c1,7.75% [at 35.3 µM] (inactive)
21,N#Cc1ccc(Cl)cc1,8.14% (inactive)
22,CC(=O)C(C)(C)C,1.62% (inactive)
23,CN1C[C@H](CNC(=O)OCc2ccccc2)C[C@@H]2c3cccc4c3c(cn4C)C[C@H]21,-6.57% [at 35.3 µM] (inactive)
24,O=C(O)COc1ccc(Cl)cc1,15.6% (inactive)
25,COC1=CC(=O)O[C@@H](CCc2ccccc2)C1,-4.71% (inactive)
